# Assay results reported in PubChem BioAssay (NCI).
# This is part of a sample that, as a whole, favours compounds with a hit. Of some 83,000 tested, about 20% had one in any assay.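 Results are percent growth after 48 hours of single-concentration exposure. 100 means growth as in untreated cells, lower positive values show inhibition; negative values down to -100 show cell death.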 A number with no mark means an inactive call. The source made the active and inactive calls. The calls were made as follows: active = growth percent below 10; inactive = the rest.
# Test system: HL-60(TB) leukemia
# Assay: NCI-60 one-dose screen, 48 h (100 = growth as untreated, 0 = no growth, -100 = all killed)
# Conditions: 10 µM unless noted
row,Structure (SMILES),growth
1,CCOC(=O)C1=C(c2ccccc2)N=C2SC=C(c3ccc(Cl)cc3)N2C1c1ccc(Br)cc1 (stereo not given),55.2%
2,O=C1C=CC(=O)N1c1ccc(Cc2ccc(N3C(=O)C=CC3=O)cc2)cc1,9.02% (active)
3,Cc1ccc(S(=O)(=O)N2CCN(C(=O)CSc3nc4ccc(C)cc4[nH]3)CC2)cc1,-1.47% (active)
4,COc1ccc2nc(NC(=O)c3cc(-c4ccc(F)cc4)n4nc(-c5ccccc5)cc4n3)sc2c1,98.7%
5,CC1OC(n2c3ccccc3c3c4c(c5c6ccccc6[nH]c5c32)C(=O)N(CCN2CCOCC2)C4=O)CC(O)C1O (stereo not given),24.3%
6,Cn1cnc([N+](=O)[O-])c1Sc1nnc(-c2ccccc2)c(-c2ccccc2)n1,104%
7,CCN(CC)C(=O)CC1=C(C)/C(=C/c2[nH]c(-c3ccc[nH]3)cc2OC)N=C1C,0.518% (active)
8,O=C(CCCSc1nc(-c2ccc(Cl)cc2)cc(-c2ccc(Cl)cc2)n1)NO,-25.4% (active)
9,NNCCc1ccc(NC(=O)CCCc2ccc(/C=C/C(=O)NO)cc2)cc1,18.3%
10,Cc1onc(-c2ccccc2Cl)c1C(=O)Cl,104%
11,CCOC(=O)C1=C(C)NC(=O)NC1c1cc(=O)oc2ccc(C)cc12 (stereo not given),97.6%
12,CNCC[C@H](Oc1cccc2ccccc12)c1cccs1,85.5%
13,Cc1ccc(-c2nc(SCc3nc4cc(Cl)c(Cl)cc4[nH]3)[nH]c(=O)c2C#N)cc1,96.9%
14,Fc1[nH]nc2ccc([C@@H]3Nc4ccc5[nH]ncc5c4[C@H]4C5CCC(C5)[C@@H]34)cc12 (stereo not given in full),14.4%
15,CCn1c2ccc(O)cc2c2c(C)c3c[n+](C(C)C)ccc3c(C)c21,70.3%
16,Nc1n[nH]c2ccc([C@@H]3Nc4c(F)cc5[nH]ncc5c4[C@H]4C5CCC(C5)[C@@H]34)cc12 (stereo not given in full),1.76% (active)
17,Oc1c(Cl)cc(Cl)cc1CNc1nccnn1,115%
18,O=C1OCC2=C1C(c1ccc3c(c1)OCO3)CC(=O)N2c1cccc(Cl)c1 (stereo not given),95.6%
19,CCCCO[C@@H]1C=C2[C@H]3CC(C)(C)C(=O)C[C@]3(C(=O)O[C@@H]3O[C@H](CO[C@@H]4O[C@H](CO)[C@@H](OC5OC(C)C(O)C(O)C5O)[C@H](O)[C@H]4O)[C@@H](O)[C@H](O)[C@H]3O)CC[C@@]2(C)[C@]2(C)CC[C@H]3C(C)(C)C(=O)CC[C@]3(C)[C@@H]12 (stereo not given in full),49.2%
20,Cc1cc(N(CCNc2ccnc3cc(Cl)ccc23)Cc2ccc3c(c2)OCO3)nc(N2CCN(C)CC2)n1,-57.8% (active)

row,Structure (SMILES),growth
1,Cc1[nH]c(/C=C2\C(=O)Nc3ccc(F)cc32)c(C)c1C(=O)NC[C@H](O)CN1CCOCC1,4.41% (active)
2,COc1ccc(C2CC(c3cccc(Nc4ccnc5cc(Cl)ccc45)c3)=NN2C=O)cc1 (stereo not given),-38.2% (active)
3,COc1ccc2c(c1)CC/C(=C\c1cncc(Br)c1)C2=O,100%
4,C=C(C)[C@@H]1CC[C@]2(C(=O)O)CC[C@]3(C)[C@H](CC[C@@H]4[C@@]5(C)C[C@@H](CC#Cc6ccc(C(F)(F)F)cc6)[C@H](O)C(C)(C)[C@@H]5CC[C@]43C)[C@@H]12,7.01% (active)
5,COc1ccc(-c2cnoc2-c2ccc(OC)cc2O)cc1,26.4%
6,CC(C)NC(=O)N1C(=O)CCC1NNC(=O)c1ccc([N+](=O)[O-])cc1 (stereo not given),107%
7,O=c1c2c3c(sc2nc(N/N=C/c2cn(-c4ccccc4)nc2-c2ccc(Cl)cc2)n1Cc1ccccc1)CCCC3,-32.4% (active)
8,COc1ccc(C2C(c3ccccc3)C(=O)N2c2cc(OC)c(OC)c(OC)c2)cc1I (stereo not given),-31.6% (active)
9,COc1ccc2nc(-c3ccc(-c4noc(-c5ccc(Cl)cc5)n4)cc3)[nH]c2c1,104%
10,CCN(CC)CC(C)Nc1ccc(C)c2sc3ccccc3c(=O)c12 (stereo not given),50.8%
11,C#CCNCCN1C(=O)c2ccc3c4c(ccc(c24)C1=O)C(=O)N(CCNCC#C)C3=O,-18.4% (active)
12,COc1cc2c(cc1O)C(=O)CCCC2,90.3%
13,Cc1[nH]c(N=Nc2ccccc2)nc1N=Nc1ccccc1,8.83% (active)
14,CC(O)CN(CC(C)O)N(CC(C)O)CC(C)O (stereo not given),102%
15,CC(Cc1cccc(C(F)(F)F)c1)NCCOC(=O)c1ccccc1 (stereo not given),102%
16,CCOc1ccc(/C=C/C(=O)c2cccc(OCCCOc3cccc(C(=O)/C=C/c4ccc(OCC)cc4)c3)c2)cc1,56%
17,O=C(Nc1nc(-c2ccc(Br)cc2)cs1)c1cc(-c2ccc(Br)cc2)nc2ccc(Cl)cc12,96.6%
18,COc1ccc(Nc2ncnc3ccc(-c4cncc(NS(C)(=O)=O)c4)cc23)cc1Cl,3.01% (active)
19,O=C(CCCCCNC(=O)c1cc(=O)c(O)co1)Nc1ccccc1,106%
20,CC(=O)Nc1ccc2c(c1)C(N1CC3CCC(CC3)C1)c1ccccc1-2 (stereo not given),52.3%
